From PubChem BioAssay (NCATS)
Inconclusive results are not listed. Where a call stands in place of a potency, no number is given. Activity calls are given as the source filed them. The call rests on the fitted dose curve; in most records, active means well fitted inhibition curve with a large enough effect; inconclusive means small, poorly fitted or top-dose-only effect; inactive means flat fitted curve, though single readings scatter.

How the values were obtained:
Assay in all cases: qHTS profiling for inhibitors of Plasmodium falciparum proliferation (AID 504749); further: nearly all actives have a fitted effect of over 60% in size
Details in all cases: P. falciparum in erythrocytes, SYBR Green DNA, 72 h; series mostly up to 28.7 µM
DIV14 = test system: DIV14
How it was run: (§1)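 P. falciparum-infected erythrocytes (0.3% parasitemia, 2.5% hematocrit final) were exposed to compounds for 72 h at 37 C in 5% CO2, then lysed with SYBR Green buffer overnight at room temperature; parasite DNA fluorescence was normalized to artemisinin and DMSO controls.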

DIV17 = test system: DIV17
How it was run: as §1

DIV30 = test system: DIV30
How it was run: as §1

Dd2 = test system: Dd2
How it was run: as §1

ECU = test system: ECU
How it was run: as §1

FAB9 = test system: FAB9
How it was run: as §1

GB4 = test system: GB4
How it was run: as §1

HB3 = test system: HB3
How it was run: as §1

ICS = test system: ICS
How it was run: as §1

JCK = test system: JCK
How it was run: as §1

N140 = test system: N140
How it was run: as §1

P93_24 = test system: P93_24
How it was run: as §1

P94_40 = test system: P94_40
How it was run: as §1

PAD = test system: PAD
How it was run: as §1

PC15 = test system: PC15
How it was run: as §1

PC26 = test system: PC26
How it was run: as §1

PC49 = test system: PC49
How it was run: as §1

SC27B = test system: SC27B
How it was run: as §1

TAB109 = test system: TAB109
How it was run: as §1

TAB113 = test system: TAB113
How it was run: as §1
Potency means the concentration at half of the fitted maximal effect.

In the case of `COc1cc2c(cc1OC)-c1cc(=Nc3c(C)cc(C)cc3C)n(C)c(=O)n1CC2`, the Potency (DIV14) is reported as 3.01 µM (active), the Potency (DIV17) is reported as 3.38 µM (active) and the Potency (DIV30) is reported as 6.01 µM (active). For the same compound, the Potency (Dd2) was 7.94 µM (active), the Potency (ECU) was 5.01 µM (active) and the Potency (FAB9) was 3.98 µM (active). The Potency (GB4) was 2.69 µM (active), the Potency (HB3) was 7.08 µM (active) and the Potency (ICS) was 1.78 µM (active). The Potency (JCK) was 5.62 µM (active), the Potency (N140) was 3.16 µM (active) and the Potency (P93_24) was 3.55 µM (active). The Potency (P94_40) was 3.98 µM (active), the Potency (PAD) was 3.16 µM (active) and the Potency (PC15) was 10 µM (active). For the same compound, the Potency (PC26) was 6.01 µM (active), the Potency (PC49) was 3.55 µM (active) and the Potency (SC27B) was 2.82 µM (active). For the same compound, the Potency (TAB109) was 4.47 µM (active) and the Potency (TAB113) was 3.16 µM (active).
In the case of `C#CCN(C)CCCOc1ccc(Cl)cc1Cl`, the Potency (DIV14) is reported as “inactive”, the Potency (DIV30) is reported as “inactive” and the Potency (Dd2) is reported as “inactive”. The Potency (ECU) was “inactive”, the Potency (FAB9) was “inactive” and the Potency (GB4) was “inactive”. For the same compound, the Potency (HB3) was “inactive”, the Potency (ICS) was “inactive” and the Potency (JCK) was “inactive”. The Potency (N140) was “inactive”, the Potency (P93_24) was “inactive” and the Potency (P94_40) was “inactive”. The Potency (PAD) was “inactive”, the Potency (PC15) was “inactive” and the Potency (PC26) was “inactive”. For the same compound, the Potency (PC49) was “inactive”, the Potency (SC27B) was “inactive” and the Potency (TAB109) was “inactive”. The Potency (TAB113) was “inactive”.
For `NC1=NCC2c3ccccc3Cc3ccccc3N12` (configuration not stated), the Potency (DIV17) was 13.5 µM (active), the Potency (DIV30) was “inactive” and the Potency (Dd2) was “inactive”. For the same compound, the Potency (ECU) was “inactive”, the Potency (FAB9) was “inactive” and the Potency (HB3) was “inactive”. The Potency (JCK) was “inactive”, the Potency (N140) was “inactive” and the Potency (P93_24) was “inactive”. For the same compound, the Potency (P94_40) was “inactive”, the Potency (PAD) was “inactive” and the Potency (PC15) was “inactive”. The Potency (PC26) was “inactive”, the Potency (PC49) was “inactive” and the Potency (SC27B) was “inactive”. For the same compound, the Potency (TAB109) was “inactive” and the Potency (TAB113) was “inactive”.
`c1cnc(N2CCN(Cc3ccc4c(c3)OCO4)CC2)nc1` was tested, and the Potency (DIV17) was “inactive”, the Potency (DIV30) was “inactive” and the Potency (Dd2) was “inactive”. For the same compound, the Potency (ECU) was “inactive”, the Potency (FAB9) was “inactive” and the Potency (GB4) was “inactive”. The Potency (HB3) was “inactive”, the Potency (ICS) was “inactive” and the Potency (JCK) was “inactive”. The Potency (N140) was “inactive”, the Potency (P93_24) was “inactive” and the Potency (P94_40) was “inactive”. For the same compound, the Potency (PAD) was “inactive”, the Potency (PC15) was “inactive” and the Potency (PC26) was “inactive”. The Potency (PC49) was “inactive”, the Potency (SC27B) was “inactive” and the Potency (TAB109) was “inactive”. The Potency (TAB113) was “inactive”.
With `CCn1cc(C(=O)O)c(=O)c2cc3c(cc21)OCO3` the Potency (DIV14) was “inactive”, the Potency (DIV30) was “inactive” and the Potency (Dd2) was “inactive”. For the same compound, the Potency (ECU) was “inactive”, the Potency (FAB9) was “inactive” and the Potency (GB4) was “inactive”. For the same compound, the Potency (HB3) was “inactive”, the Potency (ICS) was “inactive” and the Potency (JCK) was “inactive”. For the same compound, the Potency (N140) was “inactive”, the Potency (P93_24) was “inactive” and the Potency (P94_40) was “inactive”. The Potency (PAD) was “inactive”, the Potency (PC15) was “inactive” and the Potency (PC26) was “inactive”. The Potency (PC49) was “inactive”, the Potency (SC27B) was “inactive” and the Potency (TAB109) was “inactive”. For the same compound, the Potency (TAB113) was “inactive”.
With `COc1ccc(CN(CCN(C)C)c2ccccn2)cc1` the Potency (ECU) was “inactive”, the Potency (FAB9) was “inactive” and the Potency (GB4) was 6.01 µM (active). The Potency (HB3) was “inactive”, the Potency (ICS) was “inactive” and the Potency (JCK) was 1.26 µM (active). For the same compound, the Potency (P93_24) was “inactive”, the Potency (P94_40) was “inactive” and the Potency (PAD) was “inactive”. The Potency (PC15) was “inactive”, the Potency (PC26) was “inactive” and the Potency (PC49) was 0.178 µM (active). For the same compound, the Potency (TAB113) was “inactive”.
With `CCCN1C[C@H](CSC)C[C@@H]2c3cccc4[nH]cc(c34)C[C@H]21` the Potency (DIV17) was 7.57 µM (active), the Potency (FAB9) was “inactive” and the Potency (HB3) was “inactive”. The Potency (ICS) was 11.2 µM (active), the Potency (PC15) was “inactive” and the Potency (PC49) was “inactive”. The Potency (SC27B) was 11.2 µM (active) and the Potency (TAB109) was 12.6 µM (active).
In the case of `CN(C(=O)CCCOc1ccc2[nH]c(=O)ccc2c1)C1CCCCC1`, the Potency (ECU) is reported as “inactive”, the Potency (FAB9) is reported as “inactive” and the Potency (GB4) is reported as “inactive”. For the same compound, the Potency (HB3) was “inactive”, the Potency (N140) was “inactive” and the Potency (PC15) was “inactive”. The Potency (SC27B) was “inactive”, the Potency (TAB109) was “inactive” and the Potency (TAB113) was “inactive”.
In the case of `OC(CCN1CCCCC1)(c1ccccc1)C1CCCCC1` (configuration not stated), the Potency (FAB9) is reported as “inactive”, the Potency (GB4) is reported as “inactive” and the Potency (HB3) is reported as “inactive”. The Potency (JCK) was “inactive”, the Potency (PAD) was “inactive” and the Potency (PC15) was “inactive”. For the same compound, the Potency (SC27B) was “inactive” and the Potency (TAB113) was “inactive”.
In the case of `CN(C)C/C=C(/c1ccc(Br)cc1)c1cccnc1`, the Potency (DIV17) is reported as “inactive”, the Potency (DIV30) is reported as “inactive” and the Potency (Dd2) is reported as 12.6 µM (active). For the same compound, the Potency (FAB9) was “inactive”, the Potency (HB3) was “inactive” and the Potency (JCK) was “inactive”. For the same compound, the Potency (N140) was “inactive”, the Potency (PC15) was “inactive” and the Potency (PC26) was “inactive”. For the same compound, the Potency (PC49) was “inactive”, the Potency (SC27B) was “inactive” and the Potency (TAB113) was “inactive”.
With `CCCCNc1ccc(C(=O)OCCN(C)C)cc1` the Potency (DIV30) was “inactive”, the Potency (Dd2) was “inactive” and the Potency (ECU) was “inactive”. For the same compound, the Potency (FAB9) was “inactive”, the Potency (GB4) was “inactive” and the Potency (HB3) was “inactive”. The Potency (ICS) was “inactive”, the Potency (JCK) was “inactive” and the Potency (N140) was “inactive”. The Potency (P93_24) was “inactive”, the Potency (P94_40) was “inactive” and the Potency (PAD) was “inactive”. For the same compound, the Potency (SC27B) was “inactive”, the Potency (TAB109) was “inactive” and the Potency (TAB113) was “inactive”.
For `CC[N+](C)(C)c1cccc(O)c1`, the Potency (DIV14) was “inactive”, the Potency (DIV30) was “inactive” and the Potency (Dd2) was “inactive”. For the same compound, the Potency (ECU) was “inactive”, the Potency (FAB9) was “inactive” and the Potency (GB4) was “inactive”. The Potency (HB3) was “inactive”, the Potency (ICS) was “inactive” and the Potency (JCK) was “inactive”. The Potency (N140) was “inactive”, the Potency (P93_24) was “inactive” and the Potency (P94_40) was “inactive”. For the same compound, the Potency (PAD) was “inactive”, the Potency (PC15) was “inactive” and the Potency (PC26) was “inactive”. The Potency (PC49) was “inactive”, the Potency (SC27B) was “inactive” and the Potency (TAB109) was “inactive”. For the same compound, the Potency (TAB113) was “inactive”.
For `NC(N)=N/N=C/c1c(Cl)cccc1Cl`, the Potency (GB4) was 12 µM (active), the Potency (ICS) was 8.91 µM (active) and the Potency (JCK) was “inactive”. For the same compound, the Potency (PC49) was “inactive” and the Potency (SC27B) was “inactive”.
`Cc1nc2sccn2c(=O)c1CCN1CCC(=C(c2ccc(F)cc2)c2ccc(F)cc2)CC1` was tested, and the Potency (DIV17) was 16.9 µM (active), the Potency (FAB9) was “inactive” and the Potency (ICS) was 8.91 µM (active). For the same compound, the Potency (P94_40) was 11.2 µM (active).
With `CCCCCCCC/C=C\CCCCCCCC(=O)NCc1ccc(O)c(OC)c1` the Potency (DIV17) was “inactive”, the Potency (DIV30) was “inactive” and the Potency (Dd2) was 14.1 µM (active). For the same compound, the Potency (PC26) was “inactive” and the Potency (SC27B) was 10 µM (active).
For `CN(C)CCOC(=O)COc1ccc(Cl)cc1`, the Potency (DIV30) was “inactive”, the Potency (Dd2) was “inactive” and the Potency (ECU) was “inactive”. For the same compound, the Potency (FAB9) was “inactive”, the Potency (GB4) was “inactive” and the Potency (HB3) was “inactive”. The Potency (ICS) was “inactive”, the Potency (JCK) was “inactive” and the Potency (N140) was “inactive”. The Potency (P93_24) was “inactive”, the Potency (P94_40) was “inactive” and the Potency (PAD) was “inactive”. For the same compound, the Potency (SC27B) was “inactive”, the Potency (TAB109) was “inactive” and the Potency (TAB113) was “inactive”.
In the case of `CC(C)COCC(CN(Cc1ccccc1)c1ccccc1)N1CCCC1` (configuration not stated), the Potency (DIV14) is reported as “inactive”, the Potency (DIV17) is reported as “inactive” and the Potency (ECU) is reported as “inactive”. The Potency (FAB9) was “inactive”, the Potency (HB3) was “inactive” and the Potency (JCK) was “inactive”. For the same compound, the Potency (P93_24) was “inactive”, the Potency (PAD) was “inactive” and the Potency (PC49) was “inactive”. The Potency (SC27B) was “inactive”, the Potency (TAB109) was “inactive” and the Potency (TAB113) was “inactive”.
For `CN(C)CCCN1c2ccccc2Sc2ccc(C(F)(F)F)cc21`, the Potency (DIV14) was 6.75 µM (active), the Potency (DIV17) was 5.36 µM (active) and the Potency (ECU) was 12.6 µM (active). The Potency (FAB9) was “inactive”, the Potency (HB3) was “inactive” and the Potency (ICS) was 10 µM (active). The Potency (PC49) was 8.91 µM (active).
For `Brc1c(NC2=NCCN2)ccc2nccnc12`, the Potency (DIV30) was “inactive”, the Potency (Dd2) was “inactive” and the Potency (FAB9) was “inactive”. The Potency (GB4) was 12 µM (active), the Potency (ICS) was 3.98 µM (active) and the Potency (JCK) was “inactive”. The Potency (P93_24) was 11.2 µM (active), the Potency (P94_40) was “inactive” and the Potency (PC49) was “inactive”. The Potency (SC27B) was “inactive”.
For `CNCCC(Oc1ccccc1OC)c1ccccc1` (configuration not stated), the Potency (DIV14) was 4.78 µM (active), the Potency (DIV17) was 8.49 µM (active) and the Potency (Dd2) was 6.31 µM (active). For the same compound, the Potency (FAB9) was “inactive”, the Potency (HB3) was “inactive” and the Potency (PC49) was 3.16 µM (active).
